Measured values reported in PubChem BioAssay (NCI).
About 79,000 compounds went through this panel and 15% of them were active in at least one assay; those are over-represented in the sample as a whole. Values without a mark were called inactive. Active and inactive are the calls of the source. Rule as the data show it: active = growth inhibition above about 70%; inactive = the rest.

Key:
[1] = NCI Yeast Anticancer Drug Screen. Data for the rad50 strain (AID 155);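 also: 0% = growth of vehicle-only cultures of the same strain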; settings: S. cerevisiae rad50 strain growth inhibition, active compounds read high
Procedure, shortened: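 Growth of the mutant yeast was measured after compound exposure and referenced to vehicle-treated cultures.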

[2] = NCI Yeast Anticancer Drug Screen. Data for the mec2-1 strain (AID 157); settings: S. cerevisiae mec2-1 strain, active compounds read high
Procedure, shortened: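 Each compound was tested on mec2-1 yeast, a strain altered in DNA damage repair or cell cycle control. Growth inhibition is reported relative to vehicle.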

[3] = NCI Yeast Anticancer Drug Screen. Data for the sgs1 mgt1 strain (AID 161);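 also: 0% = growth of cultures given vehicle only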; settings: S. cerevisiae sgs1 mgt1 strain, active compounds read high
Procedure, shortened: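 Mutant yeast exposed to compound; growth scored against vehicle-only wells.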

[4] = NCI Yeast Anticancer Drug Screen. Data for the cln2 rad14 strain (AID 165);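 also: 0% = growth equal to vehicle treated cultures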; settings: S. cerevisiae cln2 rad14 strain, active compounds read high
Procedure, shortened: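 Test compounds were added to cln2 rad14 yeast cultures; inhibition of growth was then determined by comparison with vehicle treatment.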

[5] = NCI Yeast Anticancer Drug Screen. Data for the bub3 strain (AID 167); settings: S. cerevisiae bub3 mutant strain, active compounds read high
Procedure, shortened: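 Whole-cell yeast assay. The mutant strain was incubated with compounds, and growth inhibition was determined by comparison with vehicle-treated cells.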

[6] = NCI Yeast Anticancer Drug Screen. Data for the mlh1 rad18 strain (AID 175); settings: S. cerevisiae mlh1 rad18 strain growth inhibition, active compounds read high
Procedure, shortened: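 Inhibition values reflect reduced growth of mutant yeast versus vehicle-treated controls following compound exposure; the mutations affect DNA damage repair.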

[7] = at 5.0 µM (retest, dose inferred, filed as 0.5)
[8] = at 50.0 µM (retest, dose inferred, filed as 5.0)

Oc1ccc(C2(c3ccc(O)c(Cl)c3)CC3CCC2C3)cc1Cl (stereo not given)
growth inhibition [1, 7]: 98% (active)
growth inhibition [1, 8]: 98% (active)
growth inhibition ([1]; at 50.0 µM): 98% (active)
growth inhibition [2, 7]: 99% (active)
growth inhibition [2, 8]: 99% (active)
growth inhibition ([2]; at 50.0 µM): 99.2% (active)
growth inhibition [3, 7]: 99% (active)
growth inhibition [3, 8]: 98% (active)
growth inhibition ([3]; at 50.0 µM): 99.3% (active)
growth inhibition [4, 7]: 99% (active)
growth inhibition [4, 8]: 98% (active)
growth inhibition ([4]; at 50.0 µM): 99% (active)
growth inhibition [5, 7]: 99% (active)
growth inhibition [5, 8]: 98% (active)
growth inhibition ([5]; at 50.0 µM): 98.8% (active)
growth inhibition [6, 7]: 99% (active)
growth inhibition [6, 8]: 97% (active)
growth inhibition ([6]; at 50.0 µM): 98.7% (active)

O=C1CCCC1C(=O)OC1CCCC1 (stereo not given)
growth inhibition [1, 7]: 42%
growth inhibition [1, 8]: 13%
growth inhibition ([1]; at 50.0 µM): -7.55%
growth inhibition [2, 7]: 13%
growth inhibition [2, 8]: 4%
growth inhibition ([2]; at 50.0 µM): -15%
growth inhibition [3, 7]: 7%
growth inhibition [3, 8]: 2%
growth inhibition ([3]; at 50.0 µM): -18.6%
growth inhibition [4, 7]: 14%
growth inhibition [4, 8]: 3%
growth inhibition ([4]; at 50.0 µM): 48.5%
growth inhibition [5, 7]: 24%
growth inhibition [5, 8]: 0%
growth inhibition ([5]; at 50.0 µM): -19.3%
growth inhibition [6, 7]: 14%
growth inhibition [6, 8]: 0%
growth inhibition ([6]; at 50.0 µM): -11.4%

O=[N+]([O-])c1cc([N+](=O)[O-])c2ccccc2c1O
growth inhibition [1, 7]: 17%
growth inhibition [1, 8]: 90% (active)
growth inhibition ([1]; at 50.0 µM): 75% (active)
growth inhibition [2, 7]: 8%
growth inhibition [2, 8]: 90% (active)
growth inhibition ([2]; at 50.0 µM): 65.1%
growth inhibition [3, 7]: 7%
growth inhibition [3, 8]: 89% (active)
growth inhibition ([3]; at 50.0 µM): 88.8% (active)
growth inhibition [4, 7]: -6%
growth inhibition [4, 8]: 48%
growth inhibition ([4]; at 50.0 µM): 52%
growth inhibition [5, 7]: 2%
growth inhibition [5, 8]: 87% (active)
growth inhibition ([5]; at 50.0 µM): 61%
growth inhibition [6, 7]: 9%
growth inhibition [6, 8]: 92% (active)
growth inhibition ([6]; at 50.0 µM): 82.3% (active)

CCCCCCCCCCCCCCCBr
growth inhibition [1, 7]: -27%
growth inhibition [1, 8]: 4%
growth inhibition ([1]; at 50.0 µM): 10.7%
growth inhibition [2, 7]: -9%
growth inhibition [2, 8]: 12%
growth inhibition ([2]; at 50.0 µM): 49.6%
growth inhibition [3, 7]: -10%
growth inhibition [3, 8]: 6%
growth inhibition ([3]; at 50.0 µM): -9.7%
growth inhibition [4, 7]: -5%
growth inhibition [4, 8]: -5%
growth inhibition ([4]; at 50.0 µM): 85.5% (active)
growth inhibition [5, 7]: 2%
growth inhibition [5, 8]: -2%
growth inhibition ([5]; at 50.0 µM): 80.7% (active)
growth inhibition [6, 7]: 5%
growth inhibition [6, 8]: 18%
growth inhibition ([6]; at 50.0 µM): 92.8% (active)

CCCCCCCCCCCCNCc1ccc(Cl)c(Cl)c1
growth inhibition [1, 7]: 72% (active)
growth inhibition [1, 8]: 96% (active)
growth inhibition ([1]; at 50.0 µM): 99.8% (active)
growth inhibition [2, 7]: 91% (active)
growth inhibition [2, 8]: 98% (active)
growth inhibition ([2]; at 50.0 µM): 99.7% (active)
growth inhibition [3, 7]: 89% (active)
growth inhibition [3, 8]: 98% (active)
growth inhibition ([3]; at 50.0 µM): 99.8% (active)
growth inhibition [4, 7]: 58%
growth inhibition [4, 8]: 90% (active)
growth inhibition ([4]; at 50.0 µM): 99.6% (active)
growth inhibition [5, 7]: 76% (active)
growth inhibition [5, 8]: 96% (active)
growth inhibition ([5]; at 50.0 µM): 97% (active)
growth inhibition [6, 7]: 87% (active)
growth inhibition [6, 8]: 96% (active)
growth inhibition ([6]; at 50.0 µM): 99.7% (active)

CCCCCCCCCCCCCCNC(=O)C[N+](C)(C)Cc1ccccc1
growth inhibition [1, 7]: 99% (active)
growth inhibition [1, 8]: 99% (active)
growth inhibition ([1]; at 50.0 µM): 99.5% (active)
growth inhibition [2, 7]: 99% (active)
growth inhibition [2, 8]: 100% (active)
growth inhibition ([2]; at 50.0 µM): 99.7% (active)
growth inhibition [3, 7]: 99% (active)
growth inhibition [3, 8]: 99% (active)
growth inhibition ([3]; at 50.0 µM): 99.3% (active)
growth inhibition [4, 7]: 99% (active)
growth inhibition [4, 8]: 99% (active)
growth inhibition ([4]; at 50.0 µM): 99.5% (active)
growth inhibition [5, 7]: 99% (active)
growth inhibition [5, 8]: 99% (active)
growth inhibition ([5]; at 50.0 µM): 99.4% (active)
growth inhibition [6, 7]: 99% (active)
growth inhibition [6, 8]: 99% (active)
growth inhibition ([6]; at 50.0 µM): 99.6% (active)

COC1CC2CCC(C)[C@](O)(O2)C(=O)C(=O)N2CCCCC2C(=O)OC(C(C)CC2CCC(O)C(OC)C2)CC(=O)C(C)C=C(C)C(OC(=O)CCCN2CCCC2)C(OC)C(=O)C(C)CC(C)/C=C/C=C/C=C\1C (stereo not given in full)
growth inhibition [1, 7]: 96% (active)
growth inhibition [1, 8]: 98% (active)
growth inhibition ([1]; at 50.0 µM): 90% (active)
growth inhibition [2, 7]: 98% (active)
growth inhibition [2, 8]: 98% (active)
growth inhibition ([2]; at 50.0 µM): 92.3% (active)
growth inhibition [3, 7]: 97% (active)
growth inhibition [3, 8]: 97% (active)
growth inhibition ([3]; at 50.0 µM): 92.9% (active)
growth inhibition [4, 7]: 91% (active)
growth inhibition [4, 8]: 96% (active)
growth inhibition ([4]; at 50.0 µM): 88.2% (active)
growth inhibition [5, 7]: 97% (active)
growth inhibition [5, 8]: 98% (active)
growth inhibition ([5]; at 50.0 µM): 92% (active)
growth inhibition [6, 7]: 96% (active)
growth inhibition [6, 8]: 98% (active)
growth inhibition ([6]; at 50.0 µM): 91.5% (active)

OC(c1ccccc1)(c1ccccc1)c1ccc[cH-]1.OC(c1ccccc1)(c1ccccc1)c1ccc[cH-]1.[Fe+2]
growth inhibition [1, 7]: 3%
growth inhibition [1, 8]: -5%
growth inhibition ([1]; at 50.0 µM): -0.6%
growth inhibition [2, 7]: 3%
growth inhibition [2, 8]: -1%
growth inhibition ([2]; at 50.0 µM): 9.45%
growth inhibition [3, 7]: 3%
growth inhibition [3, 8]: -16%
growth inhibition ([3]; at 50.0 µM): -2.3%
growth inhibition [4, 7]: 4%
growth inhibition [4, 8]: -15%
growth inhibition ([4]; at 50.0 µM): -13.6%
growth inhibition [5, 7]: 3%
growth inhibition [5, 8]: -1%
growth inhibition ([5]; at 50.0 µM): 70.4% (active)
growth inhibition [6, 7]: 1%
growth inhibition [6, 8]: -3%
growth inhibition ([6]; at 50.0 µM): 35.4%

C=CC(=O)Oc1ccccc1/C=C/C(=O)CCCCCC
growth inhibition [1, 7]: 37%
growth inhibition [1, 8]: 95% (active)
growth inhibition ([1]; at 50.0 µM): 96.5% (active)
growth inhibition [2, 7]: 4%
growth inhibition [2, 8]: 98% (active)
growth inhibition ([2]; at 50.0 µM): 97.5% (active)
growth inhibition [3, 7]: 14%
growth inhibition [3, 8]: 88% (active)
growth inhibition ([3]; at 50.0 µM): 97.5% (active)
growth inhibition [4, 7]: -2%
growth inhibition [4, 8]: 72% (active)
growth inhibition ([4]; at 50.0 µM): 62.8%
growth inhibition [5, 7]: 0%
growth inhibition [5, 8]: 95% (active)
growth inhibition ([5]; at 50.0 µM): 83.1% (active)
growth inhibition [6, 7]: 4%
growth inhibition [6, 8]: 95% (active)
growth inhibition ([6]; at 50.0 µM): 96% (active)

O=C(c1ccc([N+](=O)[O-])cc1)C(Br)C(Br)c1ccnc2ccccc12 (stereo not given)
growth inhibition [1, 7]: 25%
growth inhibition [1, 8]: 80% (active)
growth inhibition ([1]; at 50.0 µM): 98.2% (active)
growth inhibition [2, 7]: 23%
growth inhibition [2, 8]: 63%
growth inhibition ([2]; at 50.0 µM): 99.1% (active)
growth inhibition [3, 7]: 21%
growth inhibition [3, 8]: 91% (active)
growth inhibition ([3]; at 50.0 µM): 98.9% (active)
growth inhibition [4, 7]: -1%
growth inhibition [4, 8]: 69%
growth inhibition ([4]; at 50.0 µM): 96.7% (active)
growth inhibition [5, 7]: 3%
growth inhibition [5, 8]: 86% (active)
growth inhibition ([5]; at 50.0 µM): 98.8% (active)
growth inhibition [6, 7]: 18%
growth inhibition [6, 8]: 95% (active)
growth inhibition ([6]; at 50.0 µM): 98.8% (active)
